Assay results reported in the supplement of paper PMC11732987, “Enantioselective OTUD7B fragment discovery through chemoproteomics screening and high-throughput optimisation” (Communications Chemistry, 2025).

Tests used:
Assay in all cases: log2 ratio of Biotin-Ahx-Ub-VS probe labelling (fragment/DMSO); higher = less target engagement (more negative = stronger competition), active = hit call of the paper (q ≤ 0.05, log2 ratio ≤ -1)
Conditions in all cases: compound concentration: 200 uM; treatment time: 3 h
USP34 = USP34 (UniProt Q70CQ2)
In short: (§1)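 HEK293T lysate, 495 µg per sample in Tris/CHAPS/IGEPAL buffer with protease inhibitors, was treated in triplicate with fragment at 200 µM or vehicle for 3 h and then with Biotin-Ahx-Ub-VS at 0.5 µM final for 1 h. Labelled DUBs were NeutrAvidin-enriched, digested with LysC and trypsin, and run by diaPASEF LC-MS/MS. Spectronaut label-free quantities were global-median-normalised, and values are average log2 fragment/vehicle ratios by unpaired t-test on proteins with ≥2 unique peptides.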

USP36 = molecular target: T1, USP36 (UniProt Q9P275)
T1 sequence (whole entry): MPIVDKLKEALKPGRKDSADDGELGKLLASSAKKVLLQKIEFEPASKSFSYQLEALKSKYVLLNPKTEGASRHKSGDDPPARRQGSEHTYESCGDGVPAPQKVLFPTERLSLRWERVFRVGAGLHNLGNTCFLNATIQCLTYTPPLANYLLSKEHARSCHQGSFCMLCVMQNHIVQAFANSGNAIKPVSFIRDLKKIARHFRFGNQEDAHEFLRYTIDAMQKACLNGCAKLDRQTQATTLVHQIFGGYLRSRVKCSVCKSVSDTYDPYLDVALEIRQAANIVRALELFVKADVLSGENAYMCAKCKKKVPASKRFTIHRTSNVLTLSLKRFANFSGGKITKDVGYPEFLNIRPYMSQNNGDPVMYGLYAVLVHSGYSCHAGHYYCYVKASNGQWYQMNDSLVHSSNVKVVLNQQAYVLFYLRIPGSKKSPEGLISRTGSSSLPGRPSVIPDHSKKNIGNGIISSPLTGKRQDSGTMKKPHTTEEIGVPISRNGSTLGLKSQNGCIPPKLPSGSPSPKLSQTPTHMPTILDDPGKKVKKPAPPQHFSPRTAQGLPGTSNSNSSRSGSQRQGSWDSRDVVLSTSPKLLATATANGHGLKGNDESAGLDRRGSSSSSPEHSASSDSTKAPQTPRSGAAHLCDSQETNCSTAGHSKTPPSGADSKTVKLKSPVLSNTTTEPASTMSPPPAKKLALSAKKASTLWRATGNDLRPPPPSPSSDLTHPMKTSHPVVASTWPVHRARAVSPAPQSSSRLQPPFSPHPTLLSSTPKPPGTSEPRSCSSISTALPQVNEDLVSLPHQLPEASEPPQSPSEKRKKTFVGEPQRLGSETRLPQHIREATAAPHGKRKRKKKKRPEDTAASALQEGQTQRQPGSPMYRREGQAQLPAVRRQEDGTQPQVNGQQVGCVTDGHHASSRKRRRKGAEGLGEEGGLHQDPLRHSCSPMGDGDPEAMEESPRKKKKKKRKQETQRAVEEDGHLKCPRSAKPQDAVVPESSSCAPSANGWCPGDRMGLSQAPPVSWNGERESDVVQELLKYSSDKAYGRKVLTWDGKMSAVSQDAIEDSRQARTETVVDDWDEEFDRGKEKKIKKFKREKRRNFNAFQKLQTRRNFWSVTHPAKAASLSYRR
In short: as §1

USP38 = molecular target: T2, USP38 (UniProt Q8NB14)
T2 sequence (whole entry): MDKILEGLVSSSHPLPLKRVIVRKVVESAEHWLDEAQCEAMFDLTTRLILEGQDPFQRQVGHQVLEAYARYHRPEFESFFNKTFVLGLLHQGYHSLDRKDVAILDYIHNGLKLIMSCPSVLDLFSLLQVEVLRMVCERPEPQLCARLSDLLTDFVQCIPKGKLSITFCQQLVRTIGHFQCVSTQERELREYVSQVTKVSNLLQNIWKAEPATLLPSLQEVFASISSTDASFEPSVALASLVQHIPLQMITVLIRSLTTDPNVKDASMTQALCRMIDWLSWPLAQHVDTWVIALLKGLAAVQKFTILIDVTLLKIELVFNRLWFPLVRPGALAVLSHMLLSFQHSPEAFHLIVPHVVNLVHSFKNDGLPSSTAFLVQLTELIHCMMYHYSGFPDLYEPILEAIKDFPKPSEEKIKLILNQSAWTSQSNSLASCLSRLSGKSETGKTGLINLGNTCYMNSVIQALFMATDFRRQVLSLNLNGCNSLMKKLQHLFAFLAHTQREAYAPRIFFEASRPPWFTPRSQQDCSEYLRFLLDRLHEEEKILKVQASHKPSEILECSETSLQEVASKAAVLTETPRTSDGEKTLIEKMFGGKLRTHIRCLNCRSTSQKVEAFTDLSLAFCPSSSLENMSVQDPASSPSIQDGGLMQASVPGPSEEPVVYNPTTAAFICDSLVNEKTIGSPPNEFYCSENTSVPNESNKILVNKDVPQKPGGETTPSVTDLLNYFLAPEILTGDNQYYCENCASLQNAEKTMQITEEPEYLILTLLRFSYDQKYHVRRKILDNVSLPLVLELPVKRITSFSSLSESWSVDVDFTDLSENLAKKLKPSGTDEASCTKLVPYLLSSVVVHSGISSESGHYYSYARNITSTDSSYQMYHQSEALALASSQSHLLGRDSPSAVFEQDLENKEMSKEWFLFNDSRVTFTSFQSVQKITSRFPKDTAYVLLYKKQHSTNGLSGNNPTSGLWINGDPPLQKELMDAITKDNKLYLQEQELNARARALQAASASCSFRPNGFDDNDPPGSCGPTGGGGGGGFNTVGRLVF
In short: as §1

USP39 = molecular target: T3, USP39 (UniProt Q53GS9)
T3 sequence (whole entry): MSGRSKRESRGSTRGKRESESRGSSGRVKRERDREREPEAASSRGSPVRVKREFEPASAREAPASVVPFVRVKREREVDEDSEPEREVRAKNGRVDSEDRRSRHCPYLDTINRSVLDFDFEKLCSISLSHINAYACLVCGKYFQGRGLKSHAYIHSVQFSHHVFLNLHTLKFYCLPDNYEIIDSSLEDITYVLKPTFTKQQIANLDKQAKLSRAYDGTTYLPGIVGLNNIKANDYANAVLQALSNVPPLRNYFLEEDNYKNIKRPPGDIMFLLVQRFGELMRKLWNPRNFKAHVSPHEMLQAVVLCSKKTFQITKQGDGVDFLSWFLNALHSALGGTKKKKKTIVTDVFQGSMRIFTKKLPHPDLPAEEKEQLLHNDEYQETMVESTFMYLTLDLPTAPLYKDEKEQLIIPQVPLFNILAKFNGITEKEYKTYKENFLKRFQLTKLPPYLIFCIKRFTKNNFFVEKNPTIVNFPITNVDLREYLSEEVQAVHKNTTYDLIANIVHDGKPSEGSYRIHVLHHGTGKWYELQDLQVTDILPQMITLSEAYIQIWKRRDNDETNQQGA
In short: as §1

USP4 = molecular target: T4, USP4 (UniProt Q13107)
T4 sequence (whole entry): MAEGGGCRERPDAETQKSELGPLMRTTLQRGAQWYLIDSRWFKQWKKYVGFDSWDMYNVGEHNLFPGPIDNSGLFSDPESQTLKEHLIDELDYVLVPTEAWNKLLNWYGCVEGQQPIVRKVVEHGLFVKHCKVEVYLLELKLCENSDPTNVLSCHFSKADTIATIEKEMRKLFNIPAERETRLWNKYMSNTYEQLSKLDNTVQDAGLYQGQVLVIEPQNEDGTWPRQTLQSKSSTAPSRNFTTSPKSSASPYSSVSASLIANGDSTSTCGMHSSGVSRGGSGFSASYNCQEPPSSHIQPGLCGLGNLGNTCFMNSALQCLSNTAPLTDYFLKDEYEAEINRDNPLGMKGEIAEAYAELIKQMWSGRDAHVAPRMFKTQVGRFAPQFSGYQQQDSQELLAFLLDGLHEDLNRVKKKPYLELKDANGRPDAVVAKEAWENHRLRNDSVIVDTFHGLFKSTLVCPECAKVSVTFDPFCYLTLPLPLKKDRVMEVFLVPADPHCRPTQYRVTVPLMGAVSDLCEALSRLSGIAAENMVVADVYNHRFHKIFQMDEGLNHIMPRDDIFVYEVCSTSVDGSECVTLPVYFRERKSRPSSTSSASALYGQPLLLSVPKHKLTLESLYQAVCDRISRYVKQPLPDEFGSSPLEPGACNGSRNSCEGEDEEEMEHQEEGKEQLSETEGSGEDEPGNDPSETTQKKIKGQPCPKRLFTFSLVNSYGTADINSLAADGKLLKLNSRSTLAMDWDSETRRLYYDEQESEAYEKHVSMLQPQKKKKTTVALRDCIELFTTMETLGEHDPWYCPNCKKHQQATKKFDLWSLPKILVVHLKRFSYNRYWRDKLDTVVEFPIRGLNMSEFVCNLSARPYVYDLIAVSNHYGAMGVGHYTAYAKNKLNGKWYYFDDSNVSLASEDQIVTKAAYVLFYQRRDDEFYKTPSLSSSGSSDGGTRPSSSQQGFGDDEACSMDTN
In short: as §1

Measured: log2 ratio of Biotin-Ahx-Ub-VS probe labelling

Sequence of USP34 (Q70CQ2 whole entry, the tested form may be a part): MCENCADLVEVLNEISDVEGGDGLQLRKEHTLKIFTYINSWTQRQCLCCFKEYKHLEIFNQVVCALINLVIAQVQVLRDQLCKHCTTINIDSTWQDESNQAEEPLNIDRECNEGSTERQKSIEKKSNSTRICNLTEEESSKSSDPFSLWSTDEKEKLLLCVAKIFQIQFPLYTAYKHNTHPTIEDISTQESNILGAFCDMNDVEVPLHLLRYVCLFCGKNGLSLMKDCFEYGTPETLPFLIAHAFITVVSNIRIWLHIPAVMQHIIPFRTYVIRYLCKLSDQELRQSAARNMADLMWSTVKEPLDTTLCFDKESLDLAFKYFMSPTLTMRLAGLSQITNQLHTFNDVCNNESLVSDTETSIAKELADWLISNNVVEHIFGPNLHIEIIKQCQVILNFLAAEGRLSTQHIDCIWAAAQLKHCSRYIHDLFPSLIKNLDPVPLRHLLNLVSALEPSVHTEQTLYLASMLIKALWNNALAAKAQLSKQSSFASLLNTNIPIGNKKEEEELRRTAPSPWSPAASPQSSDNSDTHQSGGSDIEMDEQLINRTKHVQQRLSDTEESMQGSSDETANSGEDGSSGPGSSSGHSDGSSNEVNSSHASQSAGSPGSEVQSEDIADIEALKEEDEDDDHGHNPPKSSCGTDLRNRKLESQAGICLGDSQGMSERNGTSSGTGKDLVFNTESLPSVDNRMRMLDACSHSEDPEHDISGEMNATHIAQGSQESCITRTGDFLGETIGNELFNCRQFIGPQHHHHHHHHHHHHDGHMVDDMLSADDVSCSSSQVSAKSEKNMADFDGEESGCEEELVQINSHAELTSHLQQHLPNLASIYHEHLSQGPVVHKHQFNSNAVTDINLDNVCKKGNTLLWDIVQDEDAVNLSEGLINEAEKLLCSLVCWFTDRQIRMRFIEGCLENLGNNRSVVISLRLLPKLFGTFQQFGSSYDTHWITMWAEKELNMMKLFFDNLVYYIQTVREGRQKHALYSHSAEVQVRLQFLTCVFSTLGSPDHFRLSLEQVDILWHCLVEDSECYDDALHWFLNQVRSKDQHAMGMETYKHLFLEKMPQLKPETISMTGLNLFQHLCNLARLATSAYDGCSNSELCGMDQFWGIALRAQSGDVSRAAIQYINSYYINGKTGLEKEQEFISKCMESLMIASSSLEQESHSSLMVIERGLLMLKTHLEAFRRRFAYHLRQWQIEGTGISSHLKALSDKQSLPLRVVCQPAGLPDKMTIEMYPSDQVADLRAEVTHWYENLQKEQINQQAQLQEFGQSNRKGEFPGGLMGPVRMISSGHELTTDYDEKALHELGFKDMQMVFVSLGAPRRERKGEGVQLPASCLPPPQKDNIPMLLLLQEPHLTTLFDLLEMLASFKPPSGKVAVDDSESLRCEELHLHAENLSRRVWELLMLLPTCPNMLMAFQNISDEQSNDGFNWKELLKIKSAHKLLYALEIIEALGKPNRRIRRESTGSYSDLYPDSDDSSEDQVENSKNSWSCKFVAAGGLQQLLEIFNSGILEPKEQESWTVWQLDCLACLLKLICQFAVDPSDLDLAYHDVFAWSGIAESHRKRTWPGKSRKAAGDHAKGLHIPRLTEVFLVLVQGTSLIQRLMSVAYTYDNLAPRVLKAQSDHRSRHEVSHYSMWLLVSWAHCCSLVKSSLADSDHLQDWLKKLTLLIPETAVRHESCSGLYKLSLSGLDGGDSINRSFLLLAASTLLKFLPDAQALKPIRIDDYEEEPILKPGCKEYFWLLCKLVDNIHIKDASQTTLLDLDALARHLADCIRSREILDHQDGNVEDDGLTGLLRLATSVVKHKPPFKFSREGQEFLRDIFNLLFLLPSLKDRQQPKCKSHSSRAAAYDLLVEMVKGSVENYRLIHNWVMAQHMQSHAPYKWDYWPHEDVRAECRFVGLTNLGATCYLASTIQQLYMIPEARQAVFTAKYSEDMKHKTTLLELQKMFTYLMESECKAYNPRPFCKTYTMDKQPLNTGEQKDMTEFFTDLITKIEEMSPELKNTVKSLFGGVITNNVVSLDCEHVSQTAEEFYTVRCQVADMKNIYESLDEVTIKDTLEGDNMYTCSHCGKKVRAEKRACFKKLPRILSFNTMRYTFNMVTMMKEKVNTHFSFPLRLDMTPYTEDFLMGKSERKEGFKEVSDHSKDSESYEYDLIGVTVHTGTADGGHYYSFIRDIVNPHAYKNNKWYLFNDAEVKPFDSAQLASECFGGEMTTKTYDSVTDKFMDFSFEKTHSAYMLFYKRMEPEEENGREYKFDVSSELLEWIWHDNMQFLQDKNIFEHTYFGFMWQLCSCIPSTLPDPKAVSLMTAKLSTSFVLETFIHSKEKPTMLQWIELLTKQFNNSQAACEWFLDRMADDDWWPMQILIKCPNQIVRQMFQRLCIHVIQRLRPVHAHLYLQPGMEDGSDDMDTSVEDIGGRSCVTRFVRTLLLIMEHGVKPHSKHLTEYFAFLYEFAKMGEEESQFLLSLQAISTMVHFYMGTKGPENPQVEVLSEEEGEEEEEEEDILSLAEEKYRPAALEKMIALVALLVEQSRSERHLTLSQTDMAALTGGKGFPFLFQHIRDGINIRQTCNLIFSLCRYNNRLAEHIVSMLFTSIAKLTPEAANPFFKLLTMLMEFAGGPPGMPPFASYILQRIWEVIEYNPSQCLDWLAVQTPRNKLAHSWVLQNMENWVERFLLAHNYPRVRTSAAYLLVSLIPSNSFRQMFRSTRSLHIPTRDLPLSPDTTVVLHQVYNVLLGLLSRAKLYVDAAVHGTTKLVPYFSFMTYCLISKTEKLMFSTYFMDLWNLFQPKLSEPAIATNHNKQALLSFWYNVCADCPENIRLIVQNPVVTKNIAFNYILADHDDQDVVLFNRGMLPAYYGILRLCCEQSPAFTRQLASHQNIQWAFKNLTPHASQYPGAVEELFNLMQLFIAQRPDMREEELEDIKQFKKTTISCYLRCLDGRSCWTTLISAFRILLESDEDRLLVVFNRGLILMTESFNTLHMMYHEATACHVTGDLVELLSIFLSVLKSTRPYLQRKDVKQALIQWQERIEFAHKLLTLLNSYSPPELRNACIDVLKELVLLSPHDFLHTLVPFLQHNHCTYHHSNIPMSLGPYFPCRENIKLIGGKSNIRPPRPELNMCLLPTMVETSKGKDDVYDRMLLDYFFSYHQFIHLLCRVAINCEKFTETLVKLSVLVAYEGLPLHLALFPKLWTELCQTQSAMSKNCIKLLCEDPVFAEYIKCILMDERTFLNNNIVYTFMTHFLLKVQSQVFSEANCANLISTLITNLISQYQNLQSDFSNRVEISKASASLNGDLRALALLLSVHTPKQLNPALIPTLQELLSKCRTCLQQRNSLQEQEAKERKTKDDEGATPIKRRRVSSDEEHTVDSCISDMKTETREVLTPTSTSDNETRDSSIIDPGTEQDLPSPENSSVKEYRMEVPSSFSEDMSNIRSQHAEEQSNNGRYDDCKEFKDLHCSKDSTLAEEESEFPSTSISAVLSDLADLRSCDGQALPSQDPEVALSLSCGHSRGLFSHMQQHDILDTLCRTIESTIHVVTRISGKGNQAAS

CCN(C(=O)CCl)C1CCCCC1
inactive: USP34 -0.106 | USP36 -0.191 | USP38 0.143 | USP39 0.059 | USP4 0.182
